SENP8 block-1: human SENP8 protease inhibitors, primary screen, biochemical, fluorescence, Nedd8 protein substrate, uHTS; inhibition, % at 20 µM; AID 602440, 2012; recombinant SENP8; 360,000 tested, 0.64% active; Sentrin-specific protease 8 (Homo sapiens), Q96LD8; in the data active = inhibition mostly above about 40%, no sharp cut-off; inactive = mostly below about 27%
SENP7 block: SENP7 protease inhibitors, primary screen, biochemical, luminescence, uHTS | inhibition, % at 5 µM | Sentrin-specific protease 7 (Homo sapiens), Q9BQF6 | AID 434973, 2010 | recombinant SENP7, Z-RLRGG-aminoluciferin luminescence, 40 min | 330,000 tested, 1.5% active;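 active = inhibition above about 50% at the single test dose, limit read from the data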;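 also: plate controls were DMSO with enzyme for no effect and no enzyme buffer wells for full effect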
AHR act: AHR activators, primary screen, cell-based, luminescence, luciferase reporter, human | AHR-responsive luciferase reporter cells | 320,000 tested, 2.5% active | Aryl hydrocarbon receptor (Homo sapiens), P35869 | AID 2796, 2010 | activation, % at 5 µM; in the data active = activation above about 47%;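 also: 0% = vehicle wells and 100% = reference agonist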
SENP8 block-2: SENP8 protease inhibitors, primary screen, biochemical, luminescence; purified SENP8, Z-RLRGG-aminoluciferin cleavage; inhibition, % at 10 µM; 330,000 tested, 1.2% active; AID 2540, 2010; Sentrin-specific protease 8 (Homo sapiens), Q96LD8; in the data active = inhibition above about 50%
EBI2 antag: EBI2 receptor antagonists, beta-arrestin recruitment, primary screen, cell-based, luminescence, 7a,25-OHC stimulation, uHTS. 7a,25-OHC stimulated. inhibition, % at 5 µM. 360,000 tested, 0.81% active. AID 651636, 2012; in the data active = inhibition above about 38%;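 also: enzyme fragment complementation signal reports receptor beta-arrestin coupling in cells; 0% = agonist plus DMSO wells and 100% = wells without agonist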
Target sequence (P32249 whole entry, looked up, the tested form may be a part): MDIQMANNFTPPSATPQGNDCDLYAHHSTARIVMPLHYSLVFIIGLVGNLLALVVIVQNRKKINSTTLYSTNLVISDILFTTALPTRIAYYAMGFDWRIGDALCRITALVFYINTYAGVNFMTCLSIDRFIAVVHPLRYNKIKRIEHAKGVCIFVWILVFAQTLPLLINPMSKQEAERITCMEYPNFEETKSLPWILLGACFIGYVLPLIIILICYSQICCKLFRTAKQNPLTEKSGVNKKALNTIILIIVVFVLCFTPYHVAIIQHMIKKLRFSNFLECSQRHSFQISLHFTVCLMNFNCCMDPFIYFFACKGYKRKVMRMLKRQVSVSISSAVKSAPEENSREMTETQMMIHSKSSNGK
SENP6 block: SENP6 protease inhibitors, primary screen, biochemical, luminescence, uHTS | inhibition, % at 10 µM | Sentrin-specific protease 6 (Homo sapiens), Q9GZR1 | Recombinant SENP6 catalytic domain, aminoluciferin luminescence | 330,000 tested, 1.8% active;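 active = inhibition above about 50% at the single tested dose, limit read from the data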;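 also: plate controls were DMSO wells with enzyme for no effect and DMSO wells lacking enzyme for full effect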
SENP8 confirm: SENP8 protease inhibitors, retest, confirmation, biochemical, luminescence, single concentration; shares compounds with SENP7 block; Recombinant SENP8, Z-RLRGG-aminoluciferin luminescence, 60 min; inhibition, % at 12.5 µM; 6,200 tested, 40% active; AID 488912, 2010;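 active = mean inhibition across replicates above about 50%, limit read from the data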
SENP6 confirm: SENP6 protease inhibitors, confirmation, biochemical, luminescence, single concentration; shares compounds with SENP7 block; recombinant SENP6, Z-RLRGG-aminoluciferin luminescence; inhibition, % at 12.5 µM; 6,200 tested, 58% active; AID 488915, 2010
SENP7 conf: SENP7 protease inhibitors, retest, confirmation, biochemical, luminescence, single concentration; shares compounds with SENP7 block; recombinant SENP7, Z-RLRGG-aminoluciferin luminescence, 40 min; inhibition, % at 12.5 µM; 6,200 tested, 69% active
Casp3 SENP sel: caspase-3 protease inhibitors, confirmation, selectivity assay for SENP inhibitor project, biochemical, single concentration. shares compounds with SENP7 block. purified caspase-3, Z-DEVD-aminoluciferin luminescence, 60 min. inhibition, % at 12.5 µM. 6,200 tested, 60% active. AID 488918, 2010;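 active = mean inhibition above about 50%, limit read from the data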;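 also: plate controls were enzyme with DMSO for no effect and wells without caspase-3 for full effect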
Target sequence (P42574 28-227 limits assumed): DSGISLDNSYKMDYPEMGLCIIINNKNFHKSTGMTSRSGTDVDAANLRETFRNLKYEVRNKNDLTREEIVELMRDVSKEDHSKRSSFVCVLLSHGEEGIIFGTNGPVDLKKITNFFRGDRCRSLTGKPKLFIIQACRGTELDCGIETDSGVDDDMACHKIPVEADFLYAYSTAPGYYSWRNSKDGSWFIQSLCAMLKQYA
Luc interf: interferes with luciferase luminescence in SENP counter-screen. 6,200 tested, 39% active. shares compounds with SENP7 block. Pre-incubated SENP8/Z-RLRGG-aminoluciferin, luciferase luminescence interference. inhibition, % at 12.5 µM. AID 488919;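 active = mean inhibition above about 50% when retested at one dose, limit read from the data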;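 also: plate controls were DMSO wells with completed reaction for no effect and substrate without enzyme for full effect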
Numbers without * were called inactive; i = inactive; x = not tested or not shown. A selection: hits, their analogues and other compounds. The true share with any hit is near 5%.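 The calls were made as follows, unless noted: active = mean inhibition above about 50% in the one-dose retest (limit read from the data); inactive = the rest.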

SMILES	SENP8 block-1	SENP7 block	AHR act	SENP8 block-2	EBI2 antag	SENP6 block	SENP8 confirm	SENP6 confirm	SENP7 conf	Casp3 SENP sel	Luc interf
CCC(=O)Nc1c(C#N)c2nc3ccccc3nc2n1-c1ccccc1C	-337	4	21	-2	-8	55*	6	1	-3	-3	-2
O=C(Nc1ccc(Cl)c(Cl)c1)c1ccc2c(c1)OCO2	17	72*	34	77*	-7	80*	19	77*	96*	65*	9
O=C(NCCc1ccccc1)c1ccc2c(c1)OCCCO2	6	83*	-18	78*	0	85*	86*	86*	98*	93*	85*
Cc1ccsc1C(=O)Nc1ccc(C(=O)O)cc1	20	86*	-1	79*	-4	-49	-13	78*	95*	96*	81*
Fc1ccccc1COc1ccc(C(=S)N2CCCC2)cc1	8	48	-6	64*	5	58*	45	35	60*	26	32
COc1ccccc1C(=O)NNC(=O)C(=O)NC1CCCCC1	9	5	15	-2	1	-24	x	x	x	x	x
O=C(NC1=NCCS1)c1sc2ccccc2c1Cl	6	5	-1	30	-5	42	x	x	x	x	x
COc1ccc(Cl)cc1NC(=S)NNC(=O)c1cccs1	-36	81*	18	66*	1	86*	-2	0	14	-2	27
O=C(COC(=O)c1cccs1)c1ccc2ccccc2c1	0	78*	2	63*	2	41	-19	64*	89*	44	54*
COc1ccc(S(=O)(=O)Nc2ncccc2C)c2ccccc12	-369	1	6	2	7	-1	x	x	x	x	x
COCCN1C=C2C(=O)C(C)(OC(=O)c3cccs3)C(=O)C=C2C=C1CCCC(=O)OC (configuration not stated)	37	1	5	3	-19	14	x	x	x	x	x
CCCCN(C(=O)c1ccc(-c2ccc([N+](=O)[O-])cc2)o1)c1c(N)n(CC(C)C)c(=O)[nH]c1=O	0	-4	1	-7	-6	-7	x	x	x	x	x
COc1ccc(CCC(=O)Nc2sccc2C#N)cc1	x	87*	-5	80*	x	86*	84*	85*	98*	89*	59*
O=C(CSc1nc2ccccc2[nH]1)c1ccccc1F	3	47	-1	33	4	57*	51*	44	81*	63*	62*
CC(=O)c1c(C)[nH]c(C(=O)COC(=O)COc2ccccc2F)c1C	3	6	2	0	-4	4	x	x	x	x	x
Nc1[nH]n(-c2ccccc2)c(=O)c1N=Nc1ccccc1	28	67*	33	43	-1	72*	-4	45	83*	42	-6
O=C1NC(=S)S/C1=C\c1ccc2ccccc2c1	18	10	0	88*	-8	90*	26	50*	38	24	21
C=CCOC(=O)C1=C[C@@H](c2cn(C(C)=O)c3ccccc23)C[C@@H](OCc2ccc(CO)cc2)O1	-46	-1	7	3	7	-11	x	x	x	x	x
CC(C)COc1ccc(/C=C2/Sc3ccccc3C2=O)cc1	-274	95*	8	94*	-8	96*	4	22	23	16	12
COC(=O)C1=CO[C@@H](O[C@@H]2O[C@H](CO)[C@@H](O)[C@H](O)[C@H]2O)C2C1C=C[C@@]2(O)CO (some centres not stated)	5	4	1	-3	-1	4	x	x	x	x	x
Cc1ccccc1-c1noc(-c2ccc(Cl)cc2)n1	9	79*	33	30	8	-4	21	26	13	49	8
Cc1ccc(OCc2nc(-c3ccccc3)no2)cc1	10	32	4	12	-3	56*	16	24	65*	26	7
COc1ccccc1NC(=S)NCc1ccccn1	-1	-3	10	-4	3	13	x	x	x	x	x
COc1cccc(/C=N/n2c(-c3n[nH]c4c3CCC4)n[nH]c2=S)c1O	11	-3	24	8	-7	6	x	x	x	x	x
O=C(O)c1cccc(NS(=O)(=O)c2ccc3c(c2)C(=O)c2ccccc2C3=O)c1	39	2	1	3	-6	13	x	x	x	x	x
SMILES	SENP8 block-1	SENP7 block	AHR act	SENP8 block-2	EBI2 antag	SENP6 block	SENP8 confirm	SENP6 confirm	SENP7 conf	Casp3 SENP sel	Luc interf
CCC(C)[C@H](NC(=O)OC(C)(C)C)C(=O)N/N=C/c1cccc2nccnc12 (some centres not stated)	-38	2	1	-3	2	1	x	x	x	x	x
O=C(Nc1ccc(F)cc1)C(=O)c1c(O)[nH]c2ccc([N+](=O)[O-])cc12	36	4	9	53*	13	75*	66*	68*	91*	74*	36
O=C(COC(=O)C1CCN(c2ccc(C(F)(F)F)cn2)CC1)NCc1cccc(Cl)c1	-37	8	x	-6	-4	-3	x	x	x	x	x
O=C(NCc1ccc2c(c1)OCO2)C1CCN(S(=O)(=O)c2cccs2)CC1	8	-8	0	-7	10	-10	x	x	x	x	x
CCc1ccc(C(=O)c2cc3ccc(O)cc3oc2=O)cc1	-199	7	0	48	-14	60*	66*	62*	84*	71*	66*
Cc1ccc(C(=O)Nc2ccc3ncccc3c2)cc1	3	90*	-4	80*	9	82*	83*	84*	97*	87*	88*
CCOC(=O)C1=C(C)NC(C)=C(C(=O)OCC)C1C(=O)OCC(=O)NC1(C#N)CCCCC1	i	-6	10	-4	-17	-13	x	x	x	x	x
O=C(NN=Cc1cc(Cl)ccc1[N+](=O)[O-])c1cccc2ccccc12	7	x	x	x	-3	x	x	x	x	x	x
